# Assays:
# Assay in all cases: PBM binding z-score (relative to random genomic background probes); higher = stronger binding; sequences stand for … in GC…GCGATTGACAGCGTAGAATGAAGG
# [1] = tested on: PPARg:RXRa DBDmut IVT, anti-RXR (DBD mutation: RXRa K156A/R161A, NR concentration 270 nM, RXRa partner concentration 90 nM)
# Summary of the method: (§1)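 Binding z-scores take random background probes as their reference. They come from custom Agilent 4×180K protein-binding microarrays incubated 1 h with ligand-free nuclear receptor dimers, with antibodies against each partner (one per run) detecting binding. Scanned fluorescence was regression-normalized.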
# [2] = tested on: PPARg:RXRa IVT, anti-PPARg (NR concentration 270 nM, RXRa partner concentration 90 nM)
# Summary of the method: as §1
# [3] = tested on: PPARg DBDmut:RXRa IVT, anti-PPARg (DBD mutation: PPARg1 K132A/R137A, NR concentration 270 nM, RXRa partner concentration 90 nM)
# Summary of the method: as §1
# [4] = tested on: PPARg DBDmut IVT, anti-PPARg (DBD mutation: PPARg1 K132A/R137A, NR concentration 270 nM)
# Summary of the method: as §1
# [5] = tested on: PPARg homodimer (NR concentration 180 nM)
# Summary of the method: as §1
# [6] = tested on: PXR:RXRa (NR concentration 270 nM, RXRa partner concentration 90 nM)
# Summary of the method: as §1
# [7] = tested on: PXR homodimer (NR concentration 270 nM)
# Summary of the method: as §1
# [8] = tested on: RARa:RXR (NR concentration 270 nM, RXRa partner concentration 90 nM)
# Summary of the method: as §1
# [9] = tested on: RARa homodimer (NR concentration 270 nM)
# Summary of the method: as §1
# [10] = tested on: RARb:RXRa (NR concentration 270 nM, RXRa partner concentration 90 nM)
# Summary of the method: as §1
Sequence,PBM binding z-score [1],PBM binding z-score [2],PBM binding z-score [3],PBM binding z-score [4],PBM binding z-score [5],PBM binding z-score [6],PBM binding z-score [7],PBM binding z-score [8],PBM binding z-score [9],PBM binding z-score [10]
TCTTGTAGATCAGCAGGCTAAGAAAGCTGGCCAA,1.35,0.0627,-0.91,-0.15,-1.56,-0.333,-0.655,-0.459,-0.665,-0.469
GGAACGAGGGCATTCGAGTTGATTGCATGGCGAT,2.85,2.45,0.178,-0.205,-0.105,3.88,1.55,1.03,-0.634,1.84
CCAGACAGGTGAGAAGGAAACTCAGCCTCGATTA,1.07,0.281,0.656,-0.614,0.615,-0.158,0.143,0.0468,0.447,0.0743
CAAACTAGGTCAAGAGGTGAAAGTCCGCTTCCCG,8.11,8.63,5.95,5.05,5.72,2.72,0.369,4.83,1.4,4.54
GTACCAAGGTGAATAGGTCGTTGGTGAGTAGGCG,1.63,2.76,-0.162,-0.965,0.877,0.626,-0.0296,1.9,-0.0597,2.1
CGTACTAGGTCATCCAGGACAGTGAATACATTGA,7.23,7.74,1.93,1.33,2.23,1.87,0.94,2.45,0.55,3.8
TCTATTAGTTGAAGGGCAACTGACGAGTCCGTTT,2.25,0.905,0.468,0.573,0.905,0.88,0.479,1.08,1.44,1.6
ACTATTAGTTGACTTAGGGGAACCGATACGACGC,1.27,0.41,1.51,1.41,0.783,0.271,0.621,0.648,1.36,0.217
CGAACGAGGTCAAGGACAGTGAATCTCCGCACGC,5.22,5.6,0.997,-0.199,2.14,4.9,0.979,5.15,0.619,5.24
CGTCCAAGGTCAAAGGTCCGTGAAGAGATGACGG,3.4,4.24,0.753,0.764,2.99,4.61,1.12,5.96,0.563,5.32
AGAACGAGGGCAATGAGTTGCTAGCACGGGTGGC,3.04,2.38,0.736,-0.0393,-0.0603,0.451,0.523,0.256,-0.567,1.98
CCTACTGGGCCTAAAAGGTCATTGATGCCGATAA,0.181,1.85,-0.634,-1.2,2.99,4.85,2.21,5.06,1.56,4.02
ATCTCTAGGTAAAGTTCAGTGGAAGATCGATAGA,2.46,2.61,1.21,1.71,1.29,2.07,1.8,1.44,1.81,2.86
CCTGACGGGTCACTGACAGGTTATAGCATTTGGA,1.12,1.82,0.147,-0.292,3.03,3.08,-0.179,4.01,0.536,3.69
TCTCGGAAGACACGAAAGGTCAGAGCTCGACATC,2,1.27,0.544,-0.207,3.09,3.58,0.388,4.27,1.14,3.73
GCTTGTAGATCAAGGCTAAGAAAGACTAAGCTAA,0.902,-0.107,-0.0292,-0.466,-1.05,-0.743,-0.42,-0.679,-0.656,-0.482
TCGAGTAGGTTACCAATCGGGCATTCAGCTTTCT,3.13,2.4,-0.0689,-0.723,-0.473,-0.159,-0.753,-0.172,-0.843,0.778
TCTAGTTGGTCAAAGGTGACACACTCGAAATGCG,3.81,4.76,1.03,1.64,2.13,2.14,0.548,2.88,1.33,2.38
CCAGACAGATGAAAGGTAACTCAGTCTGGTACGC,-0.108,-0.154,-0.0341,-0.512,0.444,0.0908,0.0132,0.186,0.861,0.167
TCATATAGGTATAAGGTGAAAGTCGGTGTGGTAA,2.8,2.27,1.02,0.854,1.32,0.935,0.866,1.62,1.54,1.23
CCTACTGGGCAATCAGGTCATTGATATCAACGTT,2.45,3.55,0.181,-0.716,0.487,1.48,0.775,1.95,0.376,1.69
TGAATGAGGTTATCAGATCAGGGAACGTTGCAAA,1.59,2.2,0.55,-0.0543,1.69,0.942,-0.255,1.45,-0.892,1.44
ACTAGCAGGCCACGTTTGGGTCACTCAAACAAAG,1.75,1.88,-0.646,-0.408,0.639,0.56,-0.664,1.3,-0.197,1.58
GGAACGAGTGCAAGTTGATAGCAGAGTTTGATGG,-0.142,-0.639,0.145,-0.69,-0.875,0.885,1.16,-0.297,-1.23,0.365
TCATATAGGTAAAAGGTGAAACTCGGTGTGGTAA,5.96,5.4,0.902,1.04,1.99,2.27,0.443,3.48,1.82,2.26

Sequence,PBM binding z-score [1],PBM binding z-score [2],PBM binding z-score [3],PBM binding z-score [4],PBM binding z-score [5],PBM binding z-score [6],PBM binding z-score [7],PBM binding z-score [8],PBM binding z-score [9],PBM binding z-score [10]
CGAACGAGGGCATGAGTTCATAGCAAATGCCGAT,3.09,2.4,-0.0442,-0.857,0.292,4.74,7.66,2.71,-0.81,3.01
GCAGACAGGTGAAACGCAGGTAACTCTGGGTGGC,1.28,0.558,-1.09,-1.05,-0.859,-0.322,-1.1,0.0559,-1.16,0.63
AGAATGAGGTTATTAAGATGAGGGAATTGCGGTC,2.83,1.97,1.19,0.341,1.28,1.03,0.85,1.22,1.23,1.41
ATCTCTAGGTAACAAGTTCACTGAAAGAGAGGAC,3.4,3.15,1.22,1.68,1.6,2.83,2.82,2.02,0.943,2.18
TCTTGTAGATCAGCAGCTTAAGAAAGCTGGCCAA,1.33,-0.294,-1.1,-0.39,-0.337,-0.0714,-0.755,0.087,-0.736,-0.491
ACTAGCAGGCCAGGGGTCACTCAAGATTAGTCCG,0.771,3.24,0.053,0.0858,2.99,5.13,0.401,5.58,1.68,3.85
CCTAGCAGGCCAATCTTGGTCACTCAAGGCTTGA,1.37,0.831,-0.756,-1.03,-0.618,-0.565,-0.712,-0.332,-1.07,0.275
CCGGCTGGGGCAGAAAGGTTACCATACCATCCGG,-0.851,-0.138,-1.63,-1.34,0.44,0.704,-0.199,1.52,-0.576,1.85
CCAGACAGGTGCAAGGTAACTCAGTCTGGTACGC,-0.395,-0.318,-0.426,-0.666,-0.0621,-0.444,-0.237,-0.146,-0.328,-0.0725
CGCCCAAGGTCAAGGTCAGTGAAAGAGACTCGAA,3.15,4.18,0.61,-0.556,3.84,4.83,0.538,5.32,1.22,5.62
ACTGTTAGTTGAGACGAGGGCAACCGATAGGTTG,-0.176,0.773,0.909,0.848,0.542,1.2,0.0894,0.667,0.756,1.21
TTACGAAGGTGAGCTGAGGTCGTTGATCCAACTC,0.758,1.28,-0.294,-0.134,0.215,5.29,0.95,1.56,-0.794,1.79
CTCGAAAGGTCGTGCTCAGGTGAGCATACCAAAC,0.762,2.31,0.195,0.25,3.06,3.43,-0.196,4.74,-0.133,3.92
CCGACTGGGGCAAAGGTTACCCTACTCAGTACGA,4.37,5.45,-0.494,-0.866,0.732,1.9,-0.0869,3.02,-0.235,2.1
ATCGAAAGCTCGACGAGGTGAGTATACACCGTTT,-0.441,0.00949,0.478,0.316,-0.162,-0.321,-0.326,-0.226,-0.876,-0.148
ACAGACAGGTGATGAAGGTAAGTCAGGCTATCAT,0.134,0.289,0.49,-0.485,-0.00799,-0.348,-0.234,-0.203,0.26,0.27
TTACCAAGGTGAAGGTCGTTTATCCCTCTGTAGA,2.02,3.38,0.35,0.225,0.696,1.7,0.623,1.65,-0.48,2.2
CCTAGCAGGCCAGGGCCACTCAAGCATTTCGCTT,-0.0979,-0.384,-1.54,-0.795,-0.711,-1.11,-0.775,-0.903,-0.897,0.21
CCTATTAGTTGACCATATGGGCAACCGAAGCTCG,0.421,1.14,0.935,0.461,0.842,0.0373,0.489,0.314,1.68,0.652
AGTCAAAGTTCAGGACAAGGTAACGTAAAGCACG,-0.163,2.21,1.02,0.792,2.91,3.12,1.58,3.09,1.2,4.38
CCGAGTAGGTTATGGGGCATTCAGGCAACGGTGA,3.19,3.21,-0.378,0.039,0.874,-0.0382,0.0489,0.571,0.139,0.99
CCTACTGGGCCAAAAAGGTCAGTGATGCCGATAA,3.45,3.63,-0.398,-1.18,2.33,2.55,0.561,3.29,1.18,3.67
TCGACTAGGTTAGTCGGGGCATTCAGCCAACATA,2.49,2.12,-0.552,-0.496,-0.609,0.117,-0.422,0.0483,-1.11,0.662
GTACCAAGGTGAATAGGTCGTAGATGAGTAGGCG,1.69,2.84,-0.433,-0.143,0.982,0.659,-0.144,1.8,0.467,2.17
